# Test results from PubChem BioAssay AID720704 (The Scripps Research Institute Molecular Screening Center, 2013).
# Several values for one entry are separate records, joined by “and”; a condition that tells them apart may be missing. Identical values can stand only once. Screen size: about 370,000 compounds; about 660 (0.18%) were called active. Rule as the data show it: active = inhibition above about 11%; inactive = the rest. The full list was thinned out, with actives kept by preference.
# Molecular target: 1-phosphatidylinositol 4,5-bisphosphate phosphodiesterase beta-3 (Homo sapiens) (UniProt Q01970)
# Sequence (Q01970 whole entry, looked up): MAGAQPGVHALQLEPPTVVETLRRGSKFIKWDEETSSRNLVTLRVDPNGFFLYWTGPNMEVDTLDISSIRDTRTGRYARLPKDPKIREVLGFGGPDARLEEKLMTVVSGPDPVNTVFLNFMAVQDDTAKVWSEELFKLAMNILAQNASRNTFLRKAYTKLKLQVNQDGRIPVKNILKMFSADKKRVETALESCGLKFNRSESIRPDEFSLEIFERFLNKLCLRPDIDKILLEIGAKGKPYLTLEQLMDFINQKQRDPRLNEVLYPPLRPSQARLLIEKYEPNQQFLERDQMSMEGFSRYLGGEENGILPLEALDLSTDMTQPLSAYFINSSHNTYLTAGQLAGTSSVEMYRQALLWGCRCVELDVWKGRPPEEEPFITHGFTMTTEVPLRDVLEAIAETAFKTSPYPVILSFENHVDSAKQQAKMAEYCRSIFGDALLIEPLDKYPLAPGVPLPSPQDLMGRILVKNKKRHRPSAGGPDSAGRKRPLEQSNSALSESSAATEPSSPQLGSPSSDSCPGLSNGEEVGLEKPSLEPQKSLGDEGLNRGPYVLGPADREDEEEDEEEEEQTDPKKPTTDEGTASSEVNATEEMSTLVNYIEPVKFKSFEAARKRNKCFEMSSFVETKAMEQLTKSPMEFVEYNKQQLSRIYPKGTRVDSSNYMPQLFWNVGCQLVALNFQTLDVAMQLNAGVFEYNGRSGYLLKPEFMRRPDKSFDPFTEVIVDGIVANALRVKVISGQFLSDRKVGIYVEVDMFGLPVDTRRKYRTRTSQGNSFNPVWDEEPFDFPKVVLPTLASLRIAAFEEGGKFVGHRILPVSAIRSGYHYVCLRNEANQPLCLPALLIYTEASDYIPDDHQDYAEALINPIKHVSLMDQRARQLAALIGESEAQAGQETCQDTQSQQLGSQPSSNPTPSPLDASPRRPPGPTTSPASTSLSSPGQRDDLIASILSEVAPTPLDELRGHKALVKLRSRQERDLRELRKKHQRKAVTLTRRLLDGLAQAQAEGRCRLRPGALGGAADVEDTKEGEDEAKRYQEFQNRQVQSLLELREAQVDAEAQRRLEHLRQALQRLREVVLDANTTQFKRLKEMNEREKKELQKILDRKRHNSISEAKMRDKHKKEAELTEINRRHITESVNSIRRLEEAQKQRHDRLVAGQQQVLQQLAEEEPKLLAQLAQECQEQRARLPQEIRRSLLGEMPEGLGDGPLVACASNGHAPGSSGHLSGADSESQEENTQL
# Assay: human PLC-beta3 inhibitors, primary screen, biochemical, fluorescence (AID 720704);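 also: 0% = median of compound wells on plate and 100% = full blocker control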
# Settings: Purified PLC-beta3, fluorogenic substrate, at 12.2 µM, stronger effect = higher value
row,Compound,inhibition
1,COC(=O)NC1(C(F)(F)F)NC(=O)N(C2CCCCC2)C1=O (stereo not given),13.8% (active)
2,COc1ccc(C(N)c2csc(NC(=O)Nc3cccc(C(F)(F)F)c3)n2)cc1 (stereo not given),11.1% (active)
3,Cc1cccc(C)c1NC(=O)C1CCCN1C(=O)OC(C)(C)C (stereo not given),0.37% (inactive)
4,O=C(c1ccc(OC2CCN(C/C=C/c3ccc(F)cc3)CC2)cc1)N1CCCCC1,-10.6% (inactive)
5,CCOC(=O)c1cnc(SCc2nc(N)nc(Nc3ccc(OC)cc3)n2)nc1N,0.61% (inactive)
6,CC(C)C(=O)N1CCN(CCN=CC2=C(O)CC(c3ccco3)CC2=O)CC1 (stereo not given),-7.32% (inactive) and -15% (inactive)
7,Cc1ccc(S(=O)(=O)N2CCC(C(=O)OCC(=O)N(C)c3ccccc3)CC2)cc1C,-0.47% (inactive)
8,CCOc1c(Br)cc(/C=C2\C(=O)N(CCC#N)N=C2C)cc1OC,13.5% (active)
9,COc1cccc(NC(=O)C(Sc2nc3ccccc3c(=O)n2CC(C)C)c2ccccc2)c1 (stereo not given),0.44% (inactive)
10,CCN1CCN(c2c(Cl)cccc2NC(=O)c2ccc(Br)o2)CC1,1.67% (inactive)
11,O=C(c1ccc(F)cc1)N1CCCC(C(=O)N2CCCCC2)C1 (stereo not given),-6.9% (inactive)
12,C=CCSc1nc2c(c(=O)[nH]1)C(C(C)C)C(C#N)=C(N)O2 (stereo not given),-5.98% (inactive)
13,COc1ccccc1CCNC(=O)C1CCN(c2nc(C)cc(C)n2)CC1,1.47% (inactive)
14,O=C1NC(=O)C(CCc2ccccc2)(c2ccccc2)N1 (stereo not given),2.82% (inactive)
15,O=S(=O)(NCCSc1ccccn1)c1ccc(Cl)cc1,4.09% (inactive)
16,O=C(COc1ccc(S(=O)(=O)N2CCCC2)cc1[N+](=O)[O-])N1CCCCC1,6.09% (inactive)
17,NC(=O)C1CC=CCC1C(=O)OCC(Cl)=C(Cl)Cl (stereo not given),-21% (inactive)
18,CCc1cc(C(=O)c2ccc(OC)cc2)c(NC(=O)CN2CCN(C)CC2)s1,-17.3% (inactive)
19,Cc1cc(NC(=O)CSCc2ccccc2C)no1,-0.65% (inactive)
20,O=C(C1CCCO1)N1CCN(C(=S)NC2CC2)CC1 (stereo not given),-1.16% (inactive)
21,O=C1C(=O)N(c2ccccc2)C(c2ccccc2)C1c1ccccc1 (stereo not given),-283% (inactive)
22,Cc1ccc(C)c(N(CC(=O)NCc2ccco2)C(=O)CCC(=O)Nc2ccccn2)c1,-1.21% (inactive)
23,COc1ccccc1Nc1nc(N)nc(CSC(=S)N2CCOCC2)n1,-5.33% (inactive)

row,Compound,inhibition
1,O=C(NCCSc1ncc(-c2ccccc2)[nH]1)c1ccco1,-6.81% (inactive)
2,CCOC(=O)c1cccc(NC(=O)CCc2nnc3ccc(N4CCOCC4)nn23)c1,-10.3% (inactive)
3,CCCCNC(=O)C1CCCNC1=O (stereo not given),1.97% (inactive)
4,O=C(NCCCN1CCCC1=O)c1cccc(S(=O)(=O)NCc2ccccc2)c1,-4.88% (inactive)
5,CCOc1ccc(C(=O)NCCCN2CCCC2=O)cc1,2.32% (inactive)
6,CCOC(=O)[C@H]1CCC[C@@H](NS(=O)(=O)c2ccc(NC(C)=O)cc2)C1,-1.08% (inactive)
7,Cc1ccc(C2CC(c3cccc(NS(C)(=O)=O)c3)=NN2S(C)(=O)=O)cc1 (stereo not given),0.24% (inactive)
8,O=C(C(=O)N1CCN(c2ccccc2)CC1)c1ccc2c(c1)OCO2,-0.14% (inactive)
9,O=C(Nc1cccc2ccccc12)c1[nH]c(-c2ccccc2)c2c1C(=O)N(C1CC1)C2=O,-1.92% (inactive)
10,Cc1ccc(C(=O)OCC(=O)Nc2ccc(Cl)cn2)cc1S(=O)(=O)N1CCOCC1,-6.74% (inactive)
11,CCOC(=O)N1CCN(Cc2nc(Cc3cccc(C(F)(F)F)c3)no2)CC1,-6.49% (inactive)
12,O=C(CSc1ncn[nH]1)Nc1nc2c(F)c(F)c(F)cc2s1,-3.83% (inactive)
13,O=S1(=O)C[C@@H](N2CCN(CCO)CC2)[C@H](COCc2ccccc2)N1,-7.43% (inactive)
14,Cn1ncc2c(Nc3cccc4ccccc34)ncnc21,-6.23% (inactive)
15,Cc1cccc(C(=O)Nc2ccccc2C(=O)NCc2cccnc2)c1,2.86% (inactive)
16,CCNC(=S)N1CCC(c2nc3cc(C)c(C)cc3[nH]2)CC1,0.08% (inactive)
17,CCOc1ccc(S(=O)(=O)Nc2ccncc2)c(C)c1C,1.51% (inactive)
18,COc1ccc(C(=O)NC2(C(F)(F)F)NC(=O)N(CCCc3ccccc3)C2=O)c(OC)c1OC (stereo not given),0.7% (inactive)
19,CC(=O)C12CC(C)=C(C)CC1CC1C3CCC4=CC(=O)CCC4(C)C3CCC12C (stereo not given),16.1% (active)
20,Cc1cc(NC(=O)COn2nnc3ccccc32)no1,10.7% (active)
21,COC(=O)c1ccc(COC(=O)c2cnccn2)cc1,4.2% (inactive)
22,Fc1ccc(CNCc2ccc(Br)cc2)cc1,1.89% (inactive)
23,C=CCN1[C@H](CC(C)C)COc2cccc(N3CCCC3)c2S1(=O)=O,-10.8% (inactive)

row,Compound,inhibition
1,CCCC1CCC(=NNC(=S)NCCc2ccccc2)CC1 (stereo not given),-1.2% (inactive)
2,Cc1ccc(C)c(NC(=O)C2CCCN2C(=O)OC(C)(C)C)c1 (stereo not given),5.04% (inactive)
3,Cn1ncc2c(NNC(=O)Cc3cccc4ccccc34)ncnc21,1.27% (inactive)
4,CC(=O)C1=C(O)C(=O)N(c2ccc(Br)cc2)C1c1ccc([N+](=O)[O-])cc1 (stereo not given),-6.85% (inactive)
5,O=S(=O)(c1ccc(F)cc1)N1CCN=C1SCc1cccc(F)c1,-7.5% (inactive)
6,O=c1/c(=C/c2ccc(CNS(=O)(=O)c3ccccc3)o2)sc2n1CCN=2,-17.6% (inactive)
7,CC1=CC(=O)C=CC1(C)C(Cl)(Cl)Cl (stereo not given),0.48% (inactive)
8,Cc1ccc2nsnc2c1S(=O)(=O)N1CCCC1C(=O)O (stereo not given),5.41% (inactive)
9,CCSc1sc(CC)cc1C=O,-0.46% (inactive)
10,CCCOc1ccc(Cc2c(O)nc(N)[nH]c2=O)cc1C,-5% (inactive)
11,CCN(C(=O)COc1cccnc1[N+](=O)[O-])C1CCS(=O)(=O)C1 (stereo not given),3.82% (inactive)
12,Nn1c(SCC(=O)N2c3ccccc3Sc3ccccc32)nnc1-c1n[nH]c2c1CCC2,-2.4% (inactive)
13,O=C(NC1CCCC1)C1CC(=O)N(c2ccc(F)cc2)C1 (stereo not given),1.14% (inactive)
14,Cc1cccc([C@H]2[C@@H]3C=CC[C@@H](C)[C@@H]3C(=O)N2Cc2ccccc2)c1,-3.88% (inactive)
15,CCOC(=O)C1CCN(C(=O)c2cccc(S(=O)(=O)N(CC)c3ccccc3)c2)CC1,-9.7% (inactive)
16,Cc1cc(C(=O)N2CCC(C(=O)O)CC2)c(C(F)(F)F)o1,-3.87% (inactive)
17,O=C(NC1CC1)C1CCCN(C(=O)NC2CCCCC2)C1 (stereo not given),-7.45% (inactive)
18,CC(=O)O[C@@]1(C(C)=O)CCC2[C@H]3C=C(C)C4=CC(=O)CC[C@@]4(C)C3CC[C@]21C (stereo not given in full),-4.21% (inactive)
19,CO/N=C(/CS(=O)(=O)c1ccc(Br)cc1)c1ccc(OC)cc1,0.43% (inactive)
20,Cc1cccc(OCc2nnc(SCc3nc4cc(C(F)(F)F)ccc4c(=O)[nH]3)o2)c1,-14.6% (inactive)
21,CN(C(=O)c1cccc(NC(=O)Cc2ccc([N+](=O)[O-])cc2)c1)C1CCC1,1.28% (inactive)
22,CCOc1ccccc1NC(=O)c1cccnc1,12.6% (active)
23,NC(c1csc(NC(=O)Nc2ccccc2Oc2ccccc2)n1)c1ccccc1Cl (stereo not given),-2.19% (inactive)

row,Compound,inhibition
1,CCC1C(C#N)=C(SC)NC2=C1C(=O)CC(C)(C)C2 (stereo not given),-65.6% (inactive)
2,O=CN1CCN(C(=O)c2ccc3c(c2)OCO3)CC1,-2.96% (inactive)
3,CC(C)c1ccc(Nc2nnc(SCC(=O)c3nnc(-c4ccccc4)o3)s2)cc1,-19.6% (inactive)
4,Cc1cc(C)c(OCC(=O)N(Cc2cccs2)C2CCS(=O)(=O)C2)c(C)c1 (stereo not given),-6.39% (inactive)
5,Cc1c(C(=O)N2CC(C)OC(C)C2)sc2nc(-c3ccccc3)cn12 (stereo not given),-2.9% (inactive)
6,O=C1NC2(CCCCC2)N=C1c1ccccc1,10% (inactive)
7,Cc1nc(Nc2ccccc2C)c2cnn(C)c2n1,13.1% (active)
8,O=C(COC(=O)c1ccc(F)c(S(=O)(=O)N2CCOCC2)c1)NCc1ccc2c(c1)OCO2,-5.58% (inactive)
9,O=C(CN1CCN(C(=O)C2CCCO2)CC1)Nc1c(Cl)cccc1Cl (stereo not given),-2.62% (inactive)
10,O=C(NC(CC(=O)N1CCN(c2ccccc2)CC1)c1ccccc1)c1ccccc1Cl (stereo not given),2.68% (inactive)
11,C=C(Cl)COC(=O)C1C2C=CC(C2)C1C(=O)O (stereo not given),-0.54% (inactive)
12,CN1CCN(C(=O)Cn2c(C(F)(F)F)nc3ccccc32)CC1,5.24% (inactive)
13,CC(=O)N1c2ccc(S(=O)(=O)N3CCCC(C(=O)NCc4ccc(Cl)cc4)C3)cc2CC1C (stereo not given),-2.78% (inactive)
14,O=[N+]([O-])c1cc([N+](=O)[O-])c2cccnc2c1O,-4.85% (inactive)
15,Oc1oc(-c2ccccc2Br)nc1/C=N/c1ccccn1,-19.8% (inactive)
16,Cc1ccc(NC(=O)c2nc[nH]c2C(=O)N2CCCCC2)c(C(=O)c2ccccc2)c1,-2.21% (inactive)
17,CCOC(=O)c1cnc(-n2nc(C)cc2C)nc1NNc1cc(C)nc(-c2ccccc2)n1,1.49% (inactive)
18,COc1ccc([N+](=O)[O-])cc1N(CC(O)Cn1nnc2ccccc21)S(=O)(=O)c1ccc(C)cc1 (stereo not given),11.5% (active)
19,CCCOc1cccc(C(=O)Nc2ccccc2C(=O)N2CCN(C)CC2)c1,-3.82% (inactive)
20,Cc1cc(C)c(NC(=O)CSc2nc3ccncc3[nH]2)c(C)c1,-1.6% (inactive)
21,CN(C(=O)c1cccc(NC(=O)Cc2cccc([N+](=O)[O-])c2)c1)C1CCCCC1,11.2% (active)
